Measurements taken from PubChem BioAssay (NCI).
Compounds without any hit were thinned out: in the full panel of roughly 83,000, 20% have a hit.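 Note: values are percent growth. 100 is the growth of untreated cells, values between 100 and 0 indicate rising inhibition; between -100 and 0 indicates cell death.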 Values without a mark were called inactive. Calls of active or inactive are those of the source.

The molecules below were run on CAKI-1 renal (assay: NCI-60 one-dose screen, 48 h (100 = growth as untreated, 0 = no growth, -100 = all killed)). Details: 10 µM unless noted.
Method: Growth inhibition of the CAKI-1 human tumor cell line is measured as a screen for anti-cancer activity. Cells are grown in 96 well plates and exposed to the test compound for 48 hours. Compounds are tested at a single concentration, which is 10^-5 M for most compounds. The reported endpoint is percent growth (GI% or GIPRCNT), where numbers from 0 - 100% represent growth inhibition, and numbers from -100% - 0 represent cell death. For example, a value of 40 represents 60% growth inhibition. A value of 0 means no net growth occurred over the course of the experiment. A value of -40 indicates 40% of cells at the beginning of the experiment died by the end of the experiment. A value of -100 means all cells are dead at the end of the experiment.
NCI-60 Human Tumor Cell Lines Screen was performed using the standard one-dose NCI protocol, which is described in more detail at https://dtp.cancer.gov/discovery_development/nci-60/default.htm.
Compounds with GIPRCNT values below 10 were considered active. Activity score was based on GIPRCNT using the following formula: […]
Score is 0 for GIPRCNT values of 100 or above, 50 for GIPRCNT values of 0, and 100 for GIPRCNT values of -100.
In the case of `COc1cc2c(=O)n(C3CCCCCCC3)c3c4cc[nH]c4ncc3c2cc1OC`, the growth is reported as 54.6%. `Cn1cc(C2=C(c3cn(C4CCN(Cc5ccccn5)CC4)c4ccccc34)C(=O)NC2=O)c2ccccc21` gave a growth of 50.8%. Molecule `CCOP(=O)(Nc1ccc2c(c1)/C(=N/NC(N)=S)c1ccccc1-2)OCC` has a growth of 97.4%. For `CNCc1cccnc1`, the growth was 92%. Molecule `COP(=S)(N1CC1)N1CC1` has a growth of 93.6%. `C[C@]12CCc3sc(-c4cccc(F)c4)nc3C1=CC[C@@H]1[C@@H]2CC[C@]2(C)C(=O)CC[C@@H]12` was tested, and the growth was 36.9%. Work on `COc1ccc(S(=O)(=O)N(Cc2ccc3c(c2)C=CC(C)(C)O3)c2ccccc2)cc1OC` yielded a growth of 61.7%. Work on `COC(=O)[C@H](Cc1c[nH]c2ccccc12)NC(=O)[C@@H](OC)[C@@H]1Cc2cc3cc(OC4CC(OC5CC(O)C(O)C(C)O5)C(O)C(C)O4)c(C)c(O)c3c(O)c2C(=O)[C@H]1OC1CC(OC2CC(OC3CC(C)(O)C(O)C(C)O3)C(O)C(C)O2)C(O)C(C)O1` (stereo not given in full) yielded a growth of 19.5%. Molecule `CCCCN(CCCC)P(=O)(Oc1ccccc1)Oc1ccccc1` has a growth of 32.4%. With `CC1=C(CNO)C2=C(C)C3(CC3)[C@@](C)(O)C(=O)C2=C1` the growth was -9.31% (active). `Clc1cccc(NCOOC2(OOCNc3cccc(Cl)c3)CCCCCC2)c1` showed a growth of 36%. `CCCCCCCCCCCCCCCCCC1OC[C@@H](COC(=O)O[C@@H](C(=O)O[C@H]2C[C@@]3(O)[C@@H](OC(=O)c4ccccc4)[C@@H]4[C@]5(OC(C)=O)CO[C@@H]5C[C@H](O)[C@@]4(C)C(=O)[C@H](OC(C)=O)C(=C2C)C3(C)C)[C@@H](NC(=O)c2ccccc2)c2ccccc2)O1` (stereo not given in full) was tested, and the growth was 89.3%. `N/C(=N/N=C/c1ccncc1)N[N+](=O)[O-]` gave a growth of 99.2%. In the case of `O=[N+]([O-])c1ccc([Se]C2CCCCC2Cl)c([N+](=O)[O-])c1` (stereo not given), the growth is reported as 76.7%. With `C/C(=C\c1ccn(-c2ccc(N)cc2)n1)[C@@H]1C[C@@H]2O[C@]2(C)CCC[C@H](C)[C@H](O)[C@@H](C)C(=O)C(C)(C)[C@@H](O)CC(=O)O1` the growth was 43.2%. Work on `O=C1C2CCC1C(N1CCCC1)CC2` (stereo not given) yielded a growth of 97.7%. In the case of `COc1cc(C=Nc2cccc(Br)c2)ccc1N(CCCl)CCCl`, the growth is reported as 5.9% (active). With `COC1CC2c3ccccc3C1C(C)=[N+]2C` (stereo not given) the growth was 69.3%. Molecule `COc1ccc2c(c1)c(C1(O)CC(CSC#N)OC1=O)cn2C(=O)c1ccc(Cl)cc1` (stereo not given) has a growth of 82.9%. With `O=[N+]([O-])/C=C\c1ccc(Cl)c(Cl)c1` the growth was 84.7%. Work on `CC(C)(NC(=O)O[C@@H]1CN2CCC1CC2)c1csc(-c2ccc(F)cc2)n1` yielded a growth of 81.5%. Work on `ClCCN(CCCl)c1ccc(OCc2ccccc2)cc1` yielded a growth of 11.4%. With `O=C(NCCN1CC1)C(=O)NCCN1CC1` the growth was 20.9%. With `O=C1N[C@@H]2[C@@H](O)[C@@H](O)[C@H](O)C[C@H]2c2cc3c(c(O)c21)OCO3` the growth was -7.77% (active). `O=C(c1cccc(O)c1O)c1cn(Cc2ccc(F)cc2)c2cccc(O)c12` was tested, and the growth was 21.5%. `CC(=O)OC1CCC2C3CCC4=C/C(=N/OC(=O)c5ccc(N(CCCl)CCCl)cc5)CCC4(C)C3CC(C)C12` (stereo not given) gave a growth of 73.9%. `C1CCC2(CC1)OOCNCOO2` gave a growth of 93.1%. `COc1ccc(/C=C\c2cc(OC)c(OC)c(OC)c2)cc1NC(=O)/C=C/c1ccc(OC)c(OC)c1` was tested, and the growth was 42.3%. For `Clc1cc(N2CC2)nc(N2CC2)n1`, the growth was 5.82% (active). For `O=C(CCCC1CCCCC1)OCC(Cl)(Cl)Cl`, the growth was 102%. For `CC(=O)Nc1ccc(NC(=O)c2ccc([As](O)O)cc2)cc1`, the growth was 107%. `Clc1ccc(CO/N=C(\Cn2ccnc2)c2ccc(Cl)cc2Cl)c(Cl)c1` was tested, and the growth was 1.17% (active). `CC(C)CCC(=O)O[C@H]1CC[C@H]2[C@@H]3CCC4=CC(=O)CC[C@]4(C)[C@H]3CC[C@]12C` was tested, and the growth was 88.5%. For `C[C@]12CC[C@H]3[C@@H](CC[C@]4(O)C[C@@H](O[C@@H]5O[C@H](CO)[C@@H](O[C@@H]6OC[C@@H](O)[C@H](O)[C@H]6O)[C@H](O)[C@H]5O)CC[C@]34C=O)[C@@]1(O)CC[C@@H]2C1=CC(=O)OC1`, the growth was -5.08% (active). In the case of `CCOC(=O)[C@@H](C)C[C@H](Cc1ccccc1)NC(=O)c1csc([C@@H](C[C@H](C(C)C)N(C)C(=O)[C@@H](NC(=O)[C@H]2CCCCN2C)C(C)(C)CC)OC(C)=O)n1`, the growth is reported as 19.8%. In the case of `O=C(N/N=C/c1ccc(N(CCCl)CCCl)cc1)c1cccc2ccccc12`, the growth is reported as 80.5%. `CSc1nc(Cl)cc(N2CC2)n1` was tested, and the growth was 98.3%. `O=C1C(=Cc2cn(Cc3ccccc3)c3ccccc23)C(=O)N(Cc2ccccc2)C(=O)N1Cc1ccccc1` gave a growth of 94.6%. For `O=C(O)c1c(Cl)n(Cc2ccc(O)cc2)c2ccc(O)cc12`, the growth was 95.2%. Work on `C[S+]1C=Cc2ccccc2C1c1ccc(Cl)cc1` (stereo not given) yielded a growth of 72.7%.
